This is an account of results in PubChem BioAssay AID624255 (Broad Institute, 2012).

In all, about 77,000 compounds went through this assay and about 4,600 (6%) were called active. Not shown: some 1% with an inconclusive outcome.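 The calls were made as follows: active = mean inhibition above about 93%, with at least 55% of replicates each passing it (limit read from the data, passing the limit was not always enough); inconclusive = only one of those two conditions holds; inactive = neither condition holds.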 This excerpt belongs to a sample that is enriched for actives.

The nature of this assay: growth inhibition of T. cruzi in host fibroblasts – cell-based, beta-gal Tulahuen parasites, NIH3T3 host, luminescence, primary screen (AID 624255). As to conditions: T. cruzi beta-gal in NIH3T3, GalScreen luminescence, 90 h; at 8.34 µM; stronger effect = higher value.
One may read the inhibition as the change of the read-out against control, counted positive when it falls. `CO[C@@H]1CC[C@@H]2CCOc3ccc(C#N)cc3C(=O)N(C)C[C@@H](OC)[C@@H](C)C(=O)N(C)C[C@H]1O2`: the inhibition is 26.1% (inactive).

With `Cc1noc(C)c1NC(=O)Nc1ccc2c(c1)C(=O)N([C@H](C)CO)C[C@@H](C)[C@@H](CN(C)S(=O)(=O)c1ccc(Cl)cc1)OCCCC[C@H](C)O2`, the inhibition is 55.2% (inactive).

For `O=C(C[C@H]1CC[C@H](NC(=O)c2ccc3c(c2)OCO3)[C@H](CO)O1)NCc1ccc(Oc2ccccc2)cc1`, the inhibition was -47.4% (inactive).

Take `C[C@@H]1CN([C@@H](C)CO)C(=O)c2cc(NC(=O)Nc3ccc4c(c3)OCO4)ccc2O[C@@H]1CN(C)Cc1ccc(Oc2ccccc2)cc1`: the inhibition was 100% (active).

`CCNC(=O)C[C@@H]1CC[C@H]2[C@@H](COc3ccc(NC(=O)NC(C)C)cc3C(=O)N2C)O1`: the inhibition was 39.8% (inactive).

As to `O=C(NCC1CCCCC1)[C@H]1[C@H](CO)[C@H]2Cn3c(cccc3=O)[C@H]2N1C(=O)CC1CC1`, the inhibition is 101% (active).

In the case of `Cn1cnc(S(=O)(=O)N2C[C@@H](O)COC[C@H]3O[C@H](CC(=O)N4CCN(c5ccccc5)CC4)CC[C@@H]32)c1`, the inhibition was -64.3% (inactive).

As to `C[C@@H]1CN([C@H](C)CO)C(=O)c2cc(NC(=O)Nc3ccc(C(F)(F)F)cc3)ccc2O[C@@H](C)CCCCO[C@@H]1CN(C)Cc1ccc(C(F)(F)F)cc1`, the inhibition was 86.3% (inactive).

Take `CN1C(=O)c2cc(NC(=O)c3cnccn3)ccc2OC[C@@H]2O[C@H](CC(=O)O)CC[C@@H]21`: the inhibition was 8.56% (inactive).

For `O=C(C[C@H]1CC[C@H]2[C@@H](COC[C@@H](O)CN2CCC(F)(F)F)O1)NCc1ccc2c(c1)OCO2`, the inhibition was -35.7% (inactive).

`C[C@H]1CN([C@@H](C)CO)C(=O)c2cc(-c3ccccc3)cnc2O[C@H]1CN(C)C(=O)C1CCOCC1`: the inhibition is 60.3% (inactive).

Turning to `C[C@@H](O)C#Cc1ccc([C@@H]2[C@@H](CO)N3CCCCN(C(=O)c4ccc(F)cc4)C[C@@H]23)cc1`, the inhibition is 26.5% (inactive).

On to `CN1c2ccc(-c3ccccc3)cc2[C@@H]2[C@@H](CCN2C(=O)c2ccccc2F)[C@@H]1CO`, for which the inhibition is 83.7% (inactive).

Turning to `C[C@@H]1CN([C@@H](C)CO)C(=O)c2cc(NC(=O)Nc3cccc4ccccc34)ccc2O[C@H]1CN(C)Cc1ccc(Oc2ccccc2)cc1`, the inhibition was 121% (active).

Regarding `CS(=O)(=O)N1[C@H](C(=O)NCc2ccncc2)[C@@H](CO)[C@@H]2Cn3c(ccc(C4=CCCCC4)c3=O)[C@@H]21`, the inhibition was 58.6% (inactive).

For `C[C@@H]1CN([C@H](C)CO)C(=O)c2cc(NC(=O)Nc3cccc4ccccc34)ccc2O[C@H]1CN(C)C(=O)Nc1ccccc1`, the inhibition is 45.7% (inactive).

`COc1ccc(C#Cc2cnc3c(c2)C(=O)N([C@H](C)CO)C[C@H](C)[C@@H](CN(C)C)O3)cc1`: the inhibition was 29.3% (inactive).

For the compound `CN1c2ccc(-c3ccccc3F)cc2[C@H]2[C@H](CCN2C(=O)Cc2ccccn2)[C@H]1CO`, the inhibition is 81% (inactive).
